High-throughput results deposited in PubChem by The Scripps Research Institute Molecular Screening Center.
CHRM1 PAM: human CHRM1 positive allosteric modulation; P11229; CHO-K1 hM1, Fluo-8 calcium fluorescence, ACh EC20; 0% = ACh EC20, 100% = maximal ACh; activation, % at 3 µM; hit rate 0.088% among 360,000; AID 588819; in the data active = activation above about 19%, passing the limit was not always enough
Target sequence (P11229 whole entry, looked up): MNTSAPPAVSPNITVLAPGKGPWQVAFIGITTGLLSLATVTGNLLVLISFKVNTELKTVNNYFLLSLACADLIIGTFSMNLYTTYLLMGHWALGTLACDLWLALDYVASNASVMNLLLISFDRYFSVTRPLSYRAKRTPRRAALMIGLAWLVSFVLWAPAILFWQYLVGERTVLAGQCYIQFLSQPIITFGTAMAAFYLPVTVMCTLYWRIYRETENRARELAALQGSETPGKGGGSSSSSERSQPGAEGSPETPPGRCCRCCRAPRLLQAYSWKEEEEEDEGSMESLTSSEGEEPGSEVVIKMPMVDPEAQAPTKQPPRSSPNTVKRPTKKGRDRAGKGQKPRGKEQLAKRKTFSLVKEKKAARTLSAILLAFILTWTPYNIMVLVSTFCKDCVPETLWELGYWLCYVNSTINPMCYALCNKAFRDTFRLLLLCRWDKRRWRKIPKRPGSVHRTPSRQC
CHO-K1 Ca PAM: M1 PAM counterscreen hit in parental CHO-K1 cells | ATP EC20, Fluo-8 calcium fluorescence; 0% at ATP EC20, 100% at ATP max | activation, % at 3 µM | hit rate 0.02% among 360,000 | AID 602247;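 active = activation above the run cutoff, the mean activation of all test compounds plus 3 SD, cut at about 40% in these data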;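 also: peak over basal fluorescence ratio in a 140 s read after ATP addition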
M1 ag parental: nonselective activator or artifact in parental CHO-K1 cells; Fluo-8 calcium fluorescence; scaled to maximal ATP response, vehicle zero; activation, % at 3 µM; hit rate 0.48% among 360,000; AID 602248; in the data active = activation above about 15%;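 also: untransfected CHO-K1 host cells lacking M1 receptor as counterscreen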
CHRM1 antagonist: blocks human M1 muscarinic receptor. CHO-K1 hM1, Fluo-8 calcium fluorescence, ACh EC80 antagonist. inhibition, % at 3 µM. hit rate 1.3% among 360,000. AID 588852;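 active = percent inhibition above its own plate's cutoff, namely the mean of that plate's compound wells plus 3 SD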;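 also: peak over basal fluorescence ratio during 140 s after agonist addition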
CHO-K1 Ca antag: nonselective inhibitor or artifact in parental CHO-K1 cells; ATP-induced calcium, Fluo-8 fluorescence; inhibition, % at 3 µM; hit rate 0.6% among 360,000;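 active = inhibition above a per-plate cutoff, the plate's mean sample inhibition plus 3 SD, cut at about 24% in these data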
CHRM1 agonist: human M1 muscarinic receptor agonism; activation, % at 3 µM; CHO-K1 hM1, Fluo-8 calcium fluorescence, agonist mode; 0% DMSO, 100% acetylcholine EC100; hit rate 0.33% among 360,000; AID 588814;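 active = activation above the run's mean compound activation plus 3 SD, cut at about 16% in these data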;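 also: peak over basal fluorescence ratio within a 140 s kinetic read after compound addition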
A number is an active result; . = inactive. Shown are actives, neighbours in structure and some others; about 2.3% of the full set was active somewhere.

SMILES	CHRM1 PAM	CHO-K1 Ca PAM	M1 ag parental	CHRM1 antagonist	CHO-K1 Ca antag	CHRM1 agonist
Nc1c2c(nc3sc4c(c13)CCCC4)CCCC2	.	.	.	.	.	.
COC(=O)C1=C(c2ccc(C(C)=O)cc2)C[C@@H]2CC[C@H]1N2C(=O)NCc1ccc(C(F)(F)F)cc1	.	.	23.7	.	.	23.8
CC(C)(C)c1ccc(CSc2cnn(C(C)(C)C)c(=O)c2Cl)cc1	.	.	18.0	.	31.5	.
C[N+]1(C)CCC(OC(=O)C(c2ccccc2)c2ccccc2)CC1	.	.	.	96	.	.
CC(C)N(CCC(C(N)=O)(c1ccccc1)c1ccccn1)C(C)C (stereo unspecified)	.	.	.	.	.	.
CCC(CO)(C(=O)OC1CC2CCC(C1)N2C)c1ccccc1 (stereo unspecified)	.	.	.	101.0	.	.
CC(=O)c1ccc(NC(=O)N2C[C@H]3C[C@@H](C2)c2cccc(=O)n2C3)cc1	.	.	.	.	.	.
CCC1=Nc2cc(C(=O)N3CCC4(CC3)OCCO4)ccc2Sc2ccc(C)cc21	.	.	.	.	.	.
CC1(C)CCCN1CCC(C(N)=O)(c1ccccc1)c1ccccc1	.	.	.	99.0	.	.
O=C(c1cc(F)ccc1F)C1CCCN(Cc2cccc(Cl)c2)C1 (stereo unspecified)	.	.	.	.	.	.
CC(C#N)CCC#N (stereo unspecified)	.	.	.	.	.	.
S=C(NCCc1ccccc1)N1Cc2ccc(Br)cc2-n2nncc2C1	.	.	.	.	.	.
CCC1CN1P(=S)(N1CC1CC)N1CC1CC (stereo unspecified)	.	.	.	.	.	.
O=[N+]([O-])c1ccc(-[n+]2c(-c3ccccc3)cc(-c3ccccc3)cc2-c2ccccc2)cc1	.	.	.	35.8	.	.
CN1/C(=C\C=C2C(=O)NC(=O)NC2=O)C(C)(C)c2ccccc21	.	.	24.9	.	.	28.6
CCCCCCn1c(O)c(C=NCCN2CCOCC2)c(=O)[nH]c1=O	.	.	17.2	.	.	.
COc1ccc(S(=O)(=O)N2Cc3ccccc3-n3nncc3C2)cc1	.	.	.	.	.	.
CC(=O)OC1(c2ccccc2)CCN(C2CCCCC2)CC1C (stereo unspecified)	.	.	.	31.4	.	.
C[C@@H]1CN([C@@H](C)CO)C(=O)CCCn2nncc2CO[C@H]1CN(C)C(=O)Oc1cccc2ccccc12	.	.	.	.	.	.
CN1CCN(CCC(=O)OC2CC3CCC(C2)N3C)CC1 (stereo unspecified)	.	.	.	.	.	.
COc1ccccc1N1CCN(Cc2cccc(Br)c2)CC1	.	.	.	.	.	.
CCOP(=O)(OCC)C(NC(=O)c1ccccc1)C(Cl)(Cl)Cl (stereo unspecified)	.	.	.	.	24.1	.
CN(C)C=C1C(=O)N(C2CCCCC2)C(=O)N(C2CCCCC2)C1=O	.	.	.	.	.	.
CCCC[N+]1(C)[C@@H]2CC(OC(=O)[C@H](CO)c3ccccc3)C[C@H]1[C@@H]1O[C@@H]12 (stereo partly specified)	.	.	.	98.1	.	.
CCOC(C(=O)OCC(O)CN(CC)CC)(c1ccccc1)c1ccccc1 (stereo unspecified)	.	.	.	.	.	.
SMILES	CHRM1 PAM	CHO-K1 Ca PAM	M1 ag parental	CHRM1 antagonist	CHO-K1 Ca antag	CHRM1 agonist
N#CC(C#N)=NNc1ccc(-n2ccc(C(F)(F)F)n2)cc1	.	.	.	.	.	.
CCCCCCC(Cl)(Cn1ccnc1)c1ccccc1 (stereo unspecified)	.	.	.	33.0	.	.
COc1ccc(C(=O)C2CCCN(Cc3ccc(C)s3)C2)c(OC)c1 (stereo unspecified)	.	.	.	.	.	.
Brc1ccc2[nH]cc(/C=N/N3CCCCC3)c2c1	.	.	.	.	.	32.1
COC(=O)[C@@H](c1ccccc1)C1CCCCN1 (stereo partly specified)	.	.	.	.	.	.
CN1C2CCC1CC(OC(c1ccccc1)c1ccccc1N)C2 (stereo unspecified)	.	.	.	99	.	.
CN1[C@@H]2CCC[C@H]1CC(=O)C2	.	.	.	.	.	.
C[N+]1(C)[C@@H]2CC[C@H]1CC(OC(=O)[C@@H](CO)c1ccccc1)C2 (stereo partly specified)	.	.	.	102	.	.
C[C@](N)(CCP(=O)(O)O)C(=O)O	.	.	.	.	24.7	.
O=C(c1cccc2ccccc12)C1CCCN(Cc2ccon2)C1 (stereo unspecified)	.	.	.	.	.	.
O=c1[nH]c(=S)n(-c2ccc(Cl)cc2)c(O)c1/C=N/N1CCOCC1	.	.	.	.	.	.
COC(=O)C1=C(c2cccc(OC)c2OC)C[C@@H]2CC[C@H]1N2C(=O)N1CCC(C)CC1	.	.	.	.	.	.
CN1CCN(CCOC2c3ccccc3CSc3ccc(Cl)cc32)CC1 (stereo unspecified)	.	.	.	99.3	.	.
CCOC(=O)C1(CCc2ccccc2)CCN(Cc2cccc3c2OCO3)CC1	.	.	.	33.9	.	.
CCOC(C(=O)OCCC[N+](C)(CC)CC)(c1ccccc1)c1ccccc1	.	.	.	98	.	.
CN1CCC(OC(=O)C2c3ccccc3Oc3ccccc32)CC1	.	.	.	98.8	.	.
Brc1ccc(Oc2cc(Br)c(Br)cc2Br)c(Br)c1	.	.	.	.	.	.
CNC(=O)NC(O)C(Cl)(Cl)Cl (stereo unspecified)	.	.	.	.	.	.
COc1cc(C(=O)OC2C[C@H]3CC[C@@H](C2)N3)ccc1O (stereo partly specified)	.	.	.	94.8	.	.
CCCCOC(=O)c1ccccc1C(=O)OCCCC	.	.	.	.	.	.
CC(C)S(=O)(=O)N1Cc2ccccc2-n2nncc2C1	.	.	.	46.5	.	.
CCC(C)N1CCN(C(=O)COc2ccc3ccccc3c2)CC1 (stereo unspecified)	.	.	.	.	.	.
CCOP(=O)(CCP(=O)(OCC)OCC)OCC.C[CH2][Sn]([Cl])([Cl])[CH2]C	.	.	.	.	.	.
COc1ccc(C(=O)C2CCCN(C3CSCCSC3)C2)c(C)c1 (stereo unspecified)	.	.	.	53.9	.	.
CCCCCCOc1ccc(CN2CCN(CCO)CC2)cc1	.	.	.	.	.	.
CC[C@]12C=CCN3CCC4(c5cc(Br)c(OC)cc5N(C)C4[C@@](O)(C(=O)OC)[C@@H]1OC(C)=O)C32 (stereo partly specified)	.	.	.	.	.	.
